Consider seven compounds from PubChem BioAssay (NCATS).

Values without a mark were called inactive. Records with an inconclusive call do not appear. Active and inactive are the calls of the source. Unless noted, the call rests on the fitted dose curve; in most records, active means well fitted curve in the direction sought with a large enough effect; inconclusive means small, poorly fitted or top-dose-only effect, or another doubt; inactive means no such curve, though single readings can be large; an effect the other way counts as inactive or inconclusive. Some results are limits rather than exact numbers.

Assay [1] addresses Lysosomal acid glucosylceramidase (Homo sapiens) (UniProt P04062). Nature of the assay: Glucocerebrosidase-p2 (AID 348; in the data active means potency below about 10 µM; further: potency means the concentration at half of the fitted maximal effect). Particulars: purified GBA, blue fluorogenic substrate, 40 min. The method in brief:
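Normal human glucocerebrosidase (0.2 nM) with blue fluorogenic substrate (80 uM final) in citrate/phosphate pH 5.9 with 10mM sodium taurocholate, 0.01% tween-20; 40 min RT, NaOH/glycine stop; fluorescence Ex 365/Em 440; AC50 from a titration from 0.6 nM upwards.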

Assay [2] can be described thus: AP1 Signaling Pathway (AID 357; active means well fitted curve in either direction with a large enough effect, not every such curve was filed as active;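 further: ME-180 reporter cells stimulated with EGF at its EC50 level; on the % scale 0 is the no-effect control and ±100 the full control effect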). To be noted: ME-180 AP-1-bla reporter, EGF-induced, beta-lactamase ratio, 5 h; at 7.69 µM (top of the series) unless noted. In a few lines: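 AP-1-bla ME-180 cells, Opti-MEM + 0.5% dialyzed FBS, plated overnight 37 °C. Cpd titration + EC50 EGF, 5 h 37 °C. CCF4 2.5 h RT; ex 405, em 460/530 ratio → %activity, AC50.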
For assay [3], the target named is Glucocorticoid receptor (Homo sapiens) (UniProt P04150). Nature of the assay: GR-GFP Redistribution (AID 450;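 active means compounds whose dose series gives a full or clear partial fitted curve of increased nuclear translocation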; further: potency means the concentration at half of the fitted maximal effect). To be noted: U2OS GR-GFP nuclear translocation, laser cytometry, 2 h.
Assay [4] has the same target. The assay can be described thus: GR-EFC Redistribution (AID 451; calls by dose curve; further: potency means the concentration at half of the fitted maximal effect). Particulars: CHO-K1 GR-EFC translocation, beta-gal luminescence, 2 h. In a few lines: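 Translocation of GR-ED fusion to nuclear EA restores b-gal, read by luminescence after 1 h room-temperature detection. Engineered CHO-K1 biosensor cells, 1,000/well, exposed 2 h at 37 C to titrations up to 46 uM final.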

Assay [5] addresses Mitogen-activated protein kinase 10 (Mus musculus) (UniProt Q61831). The assay can be described thus: JNK3 AlphaScreen Assay (AID 530; active means well fitted curve in either direction with a large enough effect, not every such curve was filed as active;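 further: kinase came from lysate of stimulated human HepG2 cells; signal reports phosphorylation of biotinylated GST-cJun 1-79 at Ser73 with 10 µM ATP; on the % scale 0 is the no-effect control and ±100 the full control effect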). To be noted: JNK3 lysate, c-Jun phosphorylation; series mostly up to 57.1 µM. In a few lines: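 Kinase buffer: 20 mM Tris-HCl pH 7.6, 10 mM MgCl2, 1 mM DTT, 0.1 mM Na3VO4, 0.01% Tween-20; ATP 10 uM. Substrate biotin-GST-cJun(1-79), enzyme from activated HepG2 lysates. Detection by Ser73 phospho-antibody AlphaScreen.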
For orientation: In Alpha technology, singlet oxygen from a donor bead excites a nearby acceptor bead.

The target of assay [6] is 3',5'-cyclic-AMP phosphodiesterase 4B (Homo sapiens) (UniProt Q07343). Nature of the assay: qHTS Assay for Inhibitors of PDE-IV (AID 607; active means well fitted activation curve with a large enough effect in the main read-out, with a control signal flat, not every such curve was filed as active; further: % of control where 0% means no effect). To be noted: HEK293 ACTOne CNG channel cells, membrane potential fluorescence; series mostly up to 22.9 µM. The method in brief:
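Cell-based read-out of cAMP via a modified cyclic nucleotide-gated channel and membrane potential dye (535/590 nm) in HEK293 cells expressing PDE4 endogenously. Compounds tested up to 22.9 uM final; 100 uM RO 20-1724 reference.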

Assay [7] concerns the target Dual specificity protein kinase CLK4 (Homo sapiens) (UniProt Q9HAZ1). Nature of the assay: qHTS Assay for Inhibitors of CDC-like Kinase 4 (ADP-Glo Assay) (AID 1771). Further: nearly all actives have a fitted effect of over 70% in size. Further: potency means the concentration at half of the fitted maximal effect. Particulars: recombinant CLK4, ADP-Glo luminescence; series mostly up to 80 µM. In a few lines:
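25 nM Clk4, 100 uM RS peptide, 1 uM ATP (final); 2 mM MgCl2, 0.5 mM EGTA, 2.5 mM DTT, 0.01% Triton X-100; 1 hr RT. ADP-Glo readout: ATP depletion 45 min, conversion/luciferase 30 min, luminescence.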

The target is the same in assay [8]. The assay can be described thus: qHTS Assay for Inhibitors of CDC-like Kinase 4 (ADP-FP Assay) (AID 1795). Further: nearly all actives have a fitted effect of over 60% in size. Further: potency means the concentration at half of the fitted maximal effect. Particulars: Transcreener ADP fluorescence polarization; series mostly up to 50 µM. In a few lines: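 Recombinant human Clk4 (6.25 nM) phosphorylated RS repeat peptide (100 uM) with 1 uM ATP in Tris pH 7.5/MgCl2/EGTA/DTT/Triton buffer for one hour. ADP was quantified by Transcreener competitive fluorescence polarization against an ADP calibration curve.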
On the technique in general: qHTS replaces the single test concentration by a dilution series.

The target in assay [9] is Ubiquitin carboxyl-terminal hydrolase 1 (Homo sapiens) (UniProt O94782). The assay can be described thus: Inhibitors of USP1/UAF1: Pilot qHTS (AID 504865). Further: nearly all actives have a fitted effect of over 35% in size. Further: potency means the concentration at half of the fitted maximal effect. To be noted: purified USP1/UAF1, Ub-rhodamine cleavage fluorescence; series mostly up to 54.9 µM. The method in brief: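 USP1/UAF1 complex (1nM) preincubated with compound 15 min at room temperature, then Ub-Rho substrate (150nM final) added. Fluorescence read kinetically at 480/540 nm, 6 reads every 60 seconds. Buffer: 50mM HEPES pH 7.8, 0.5mM EDTA, 0.1 mg/ml BSA, 1mM TCEP, 0.01% Tween-20.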

The nature of assay [10]: Primary qHTS for small molecule stabilizers of the endoplasmic reticulum resident proteome: Secreted ER Calcium Modulated Protein (SERCaMP) assay (AID 1508630). Further: on the % scale 0 is the no-effect control and ±100 the full control effect. Particulars: SH-SY5Y GLuc-SERCaMP (Gaussia luciferase released on ER calcium loss) secretion, thapsigargin, luminescence; series mostly up to 38.4 µM. In a few lines:
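The SH-SY5Y reporter protocol was run at 3 concentrations up to 38.3 uM (primary) or 11 concentrations (follow-up): 16 h compound, 100 nM thapsigargin for 4 h, then extracellular luciferase luminescence.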

For assay [11], the target named is Cytochrome P450 1A2 (Homo sapiens) (UniProt P05177). The assay can be described thus: p450-cyp1a2 (AID 410; calls by dose curve; further: potency means the concentration at half of the fitted maximal effect). To be noted: recombinant CYP1A2, luciferin-ME demethylation, luminescence; series mostly up to 57 µM. The method in brief: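 20nM CYP1A2, 100uM Luciferin-ME (=Km), 100mM KPO4; cpd 10 min RT; +NADPH regen, 60 min RT; stop/detect 20 min; luminescence. Normalized to furafylline 57 uM = full inhibition.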

Assay [12] is described as follows: NFAT Signaling Pathway (AID 444; active means well fitted curve in either direction with a large enough effect, not every such curve was filed as active;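 further: carbachol stimulus at about its EC50 of 1 µM final; on the % scale 0 is the no-effect control and ±100 the full control effect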). Particulars: Jurkat NFAT-bla M1, carbachol, beta-lactamase ratio, 5 h; at 7.69 µM (top of the series) unless noted. The method in brief: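 Read-out: CCF4 FRET ratio (460 nm/530 nm) after 1 h RT dye loading, used for %activity and AC50 from titration series. Cells: Jurkat NFAT-β-lactamase/M1 line, treated with compound plus 1 uM carbachol for 5 h, 37 °C.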

Assay [13] is described as follows: Stat Signaling Pathway (AID 446; active means well fitted curve in either direction with a large enough effect, not every such curve was filed as active). Particulars: ME-180 (cervical carcinoma) SIE beta-lactamase reporter, IL-6 stimulated, 5 h; at 7.69 µM (top of the series) unless noted. The method in brief: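 FRET read-out (405 nm excitation, 460/530 nm emission) of a beta-lactamase reporter under a STAT-inducible element in ME-180 cervical carcinoma cells. Cells with compound receive 40 pM IL-6 for 5 h. Values are normalised to AC90 stimulation and AC90 JAK-inhibitor controls.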

The target of assay [14] is Cytochrome P450 3A4 (Homo sapiens) (UniProt P08684). The assay can be described thus: qHTS Assay for Inhibitors and Substrates of Cytochrome P450 3A4 (AID 884). Further: potency means the concentration at half of the fitted maximal effect; nearly all actives have a fitted effect of over 50% in size. Particulars: recombinant CYP3A4, Luciferin-PPXE luminescence; series mostly up to 57.1 µM. In a few lines:
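Luminescent readout of luciferin produced by CYP3A4 (20 nM) dealkylation of Luciferin-PPXE, 25 uM (its KM). NADPH-driven reaction ran 60 min at RT after 10 min compound preincubation; data scaled to 57 uM ketoconazole as 100% inhibition.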

Assay [15] shares this target. Nature of the assay: qHTS Assay for Activators of Cytochrome P450 3A4 (AID 885). Further: nearly all actives have a fitted effect of over 65% in size. Particulars: recombinant CYP3A4, Luciferin-PPXE luminescence, 60 min; series mostly up to 57.1 µM. The method in brief: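 Luminescent readout of luciferin formed from 25 uM Luciferin-PPXE (KM level) by 20 nM CYP3A4 in 200 mM KPO4, with 60 min NADPH-driven reaction at room temperature after 10 min compound exposure. Ketoconazole (57 uM) defined 100% inhibition.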

Assay [16] deals with Cytochrome P450 2C19 (Homo sapiens) (UniProt P33261). The assay can be described thus: qHTS Assay for Inhibitors and Substrates of Cytochrome P450 2C19 (AID 899). Further: potency means the concentration at half of the fitted maximal effect; nearly all actives have a fitted effect of over 60% in size. Particulars: recombinant CYP2C19, luciferin-H EGE luminescence; series mostly up to 57.1 µM. The method in brief: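 5nM enzyme + 10uM Luciferin-H EGE (=KM), 50mM KPO4; cpd pin-transferred, 10 min 37C; NADPH regen, 60 min 37C; stopped w/ luciferin detection reagent, 20 min; luminescence. Normalized to 57uM ketoconazole (AC100).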
Chain of Cytochrome P450 2C19 (Homo sapiens) (P33261 whole entry, looked up): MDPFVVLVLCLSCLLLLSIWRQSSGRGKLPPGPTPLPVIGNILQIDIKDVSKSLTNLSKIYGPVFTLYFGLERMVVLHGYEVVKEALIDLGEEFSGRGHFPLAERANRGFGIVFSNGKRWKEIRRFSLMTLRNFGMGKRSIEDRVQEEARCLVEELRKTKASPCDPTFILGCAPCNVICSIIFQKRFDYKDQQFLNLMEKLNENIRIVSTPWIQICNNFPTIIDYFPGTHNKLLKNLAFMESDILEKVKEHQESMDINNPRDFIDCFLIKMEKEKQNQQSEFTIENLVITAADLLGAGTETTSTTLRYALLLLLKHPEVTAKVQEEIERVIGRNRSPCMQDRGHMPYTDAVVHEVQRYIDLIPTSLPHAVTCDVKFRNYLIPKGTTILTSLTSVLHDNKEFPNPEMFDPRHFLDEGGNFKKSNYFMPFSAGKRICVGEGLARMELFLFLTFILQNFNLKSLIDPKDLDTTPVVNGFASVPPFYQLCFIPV

Chain of Ubiquitin carboxyl-terminal hydrolase 1 (Homo sapiens) (O94782 whole entry, looked up): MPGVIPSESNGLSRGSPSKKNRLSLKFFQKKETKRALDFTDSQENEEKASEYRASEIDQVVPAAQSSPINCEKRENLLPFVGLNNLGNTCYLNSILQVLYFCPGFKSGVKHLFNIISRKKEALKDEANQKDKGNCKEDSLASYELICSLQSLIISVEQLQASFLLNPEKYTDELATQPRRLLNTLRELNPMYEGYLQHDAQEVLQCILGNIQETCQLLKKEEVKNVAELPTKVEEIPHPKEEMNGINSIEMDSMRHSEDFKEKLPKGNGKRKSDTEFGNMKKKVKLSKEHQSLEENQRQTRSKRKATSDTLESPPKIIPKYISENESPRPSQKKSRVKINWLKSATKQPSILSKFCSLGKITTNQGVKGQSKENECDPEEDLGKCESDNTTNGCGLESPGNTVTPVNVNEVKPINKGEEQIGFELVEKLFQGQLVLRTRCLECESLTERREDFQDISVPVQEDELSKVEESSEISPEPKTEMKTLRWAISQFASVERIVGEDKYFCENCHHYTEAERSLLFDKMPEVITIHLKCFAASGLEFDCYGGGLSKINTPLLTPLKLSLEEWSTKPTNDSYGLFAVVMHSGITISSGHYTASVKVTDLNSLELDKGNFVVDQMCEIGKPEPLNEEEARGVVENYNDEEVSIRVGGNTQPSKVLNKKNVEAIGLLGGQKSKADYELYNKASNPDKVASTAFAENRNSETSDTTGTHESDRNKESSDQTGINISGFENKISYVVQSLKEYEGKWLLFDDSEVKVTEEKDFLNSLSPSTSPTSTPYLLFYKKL
Chain of Glucocorticoid receptor (Homo sapiens) (P04150 whole entry, looked up, the tested form may be a part): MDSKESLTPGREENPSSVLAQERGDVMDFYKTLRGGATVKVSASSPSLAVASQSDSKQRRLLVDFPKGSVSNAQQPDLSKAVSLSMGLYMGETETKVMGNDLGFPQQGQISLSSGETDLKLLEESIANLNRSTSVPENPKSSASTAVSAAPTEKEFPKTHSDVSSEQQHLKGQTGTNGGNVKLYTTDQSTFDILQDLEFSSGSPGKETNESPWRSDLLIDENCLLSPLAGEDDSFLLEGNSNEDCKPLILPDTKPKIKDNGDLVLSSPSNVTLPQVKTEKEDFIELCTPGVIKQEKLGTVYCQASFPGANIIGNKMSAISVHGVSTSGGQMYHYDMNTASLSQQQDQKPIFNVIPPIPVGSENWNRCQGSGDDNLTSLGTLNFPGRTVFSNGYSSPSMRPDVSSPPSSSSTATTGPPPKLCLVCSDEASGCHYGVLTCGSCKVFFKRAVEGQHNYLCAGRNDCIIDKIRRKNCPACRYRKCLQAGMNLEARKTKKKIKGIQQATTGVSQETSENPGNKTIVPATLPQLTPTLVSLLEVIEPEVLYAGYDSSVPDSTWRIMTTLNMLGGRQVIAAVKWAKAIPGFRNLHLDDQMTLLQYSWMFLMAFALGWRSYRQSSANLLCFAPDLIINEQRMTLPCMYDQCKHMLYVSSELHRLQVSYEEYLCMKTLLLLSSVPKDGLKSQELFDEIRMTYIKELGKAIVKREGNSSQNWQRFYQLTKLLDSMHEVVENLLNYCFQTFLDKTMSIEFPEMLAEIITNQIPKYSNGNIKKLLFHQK
Chain of Lysosomal acid glucosylceramidase (Homo sapiens) (P04062 whole entry, looked up): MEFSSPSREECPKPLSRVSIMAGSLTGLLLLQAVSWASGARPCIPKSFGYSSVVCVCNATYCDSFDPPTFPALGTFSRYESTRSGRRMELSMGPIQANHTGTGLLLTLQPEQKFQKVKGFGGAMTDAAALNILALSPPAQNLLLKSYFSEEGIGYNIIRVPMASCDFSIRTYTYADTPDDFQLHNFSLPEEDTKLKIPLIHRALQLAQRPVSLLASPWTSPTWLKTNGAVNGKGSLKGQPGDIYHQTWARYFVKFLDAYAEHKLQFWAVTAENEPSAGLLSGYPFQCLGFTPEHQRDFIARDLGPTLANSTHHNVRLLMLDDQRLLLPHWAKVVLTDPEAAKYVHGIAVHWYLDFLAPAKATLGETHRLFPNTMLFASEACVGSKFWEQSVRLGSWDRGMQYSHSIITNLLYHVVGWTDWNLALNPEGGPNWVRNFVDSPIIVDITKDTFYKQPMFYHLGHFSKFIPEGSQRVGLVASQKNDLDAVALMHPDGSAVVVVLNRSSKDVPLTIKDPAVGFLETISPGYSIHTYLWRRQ
Chain of 3',5'-cyclic-AMP phosphodiesterase 4B (Homo sapiens) (Q07343 whole entry, looked up): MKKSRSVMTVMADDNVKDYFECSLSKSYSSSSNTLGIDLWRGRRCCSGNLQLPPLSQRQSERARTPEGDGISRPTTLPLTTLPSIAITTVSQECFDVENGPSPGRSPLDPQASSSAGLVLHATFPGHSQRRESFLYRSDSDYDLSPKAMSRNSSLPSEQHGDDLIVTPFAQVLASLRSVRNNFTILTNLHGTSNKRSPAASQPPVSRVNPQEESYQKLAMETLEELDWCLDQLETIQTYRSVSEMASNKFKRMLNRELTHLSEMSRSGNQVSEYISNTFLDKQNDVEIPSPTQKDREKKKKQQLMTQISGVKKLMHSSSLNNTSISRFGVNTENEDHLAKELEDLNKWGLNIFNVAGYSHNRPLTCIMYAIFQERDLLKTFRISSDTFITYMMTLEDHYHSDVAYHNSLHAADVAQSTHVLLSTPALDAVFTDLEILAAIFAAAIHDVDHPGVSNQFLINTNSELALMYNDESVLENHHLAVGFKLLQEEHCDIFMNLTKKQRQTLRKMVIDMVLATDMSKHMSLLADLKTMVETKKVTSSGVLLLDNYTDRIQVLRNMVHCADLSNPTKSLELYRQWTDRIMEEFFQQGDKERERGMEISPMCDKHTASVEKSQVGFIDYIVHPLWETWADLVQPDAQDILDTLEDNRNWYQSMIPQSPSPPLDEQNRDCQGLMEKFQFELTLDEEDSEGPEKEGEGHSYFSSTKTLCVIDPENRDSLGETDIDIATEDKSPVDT
Chain of Cytochrome P450 3A4 (Homo sapiens) (P08684 whole entry, looked up): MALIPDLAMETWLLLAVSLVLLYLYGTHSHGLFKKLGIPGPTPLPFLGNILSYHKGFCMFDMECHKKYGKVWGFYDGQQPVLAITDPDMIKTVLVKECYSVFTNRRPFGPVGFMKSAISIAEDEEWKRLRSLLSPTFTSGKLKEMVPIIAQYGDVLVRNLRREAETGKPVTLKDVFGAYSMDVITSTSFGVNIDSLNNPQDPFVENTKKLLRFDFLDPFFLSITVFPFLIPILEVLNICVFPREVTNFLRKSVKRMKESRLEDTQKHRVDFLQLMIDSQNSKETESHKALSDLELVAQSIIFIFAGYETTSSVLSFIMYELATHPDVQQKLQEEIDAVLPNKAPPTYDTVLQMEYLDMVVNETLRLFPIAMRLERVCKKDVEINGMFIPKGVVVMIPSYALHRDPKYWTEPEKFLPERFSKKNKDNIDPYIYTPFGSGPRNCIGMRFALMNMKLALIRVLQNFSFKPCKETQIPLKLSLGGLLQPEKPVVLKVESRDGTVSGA
Chain of Cytochrome P450 1A2 (Homo sapiens) (P05177 whole entry, looked up): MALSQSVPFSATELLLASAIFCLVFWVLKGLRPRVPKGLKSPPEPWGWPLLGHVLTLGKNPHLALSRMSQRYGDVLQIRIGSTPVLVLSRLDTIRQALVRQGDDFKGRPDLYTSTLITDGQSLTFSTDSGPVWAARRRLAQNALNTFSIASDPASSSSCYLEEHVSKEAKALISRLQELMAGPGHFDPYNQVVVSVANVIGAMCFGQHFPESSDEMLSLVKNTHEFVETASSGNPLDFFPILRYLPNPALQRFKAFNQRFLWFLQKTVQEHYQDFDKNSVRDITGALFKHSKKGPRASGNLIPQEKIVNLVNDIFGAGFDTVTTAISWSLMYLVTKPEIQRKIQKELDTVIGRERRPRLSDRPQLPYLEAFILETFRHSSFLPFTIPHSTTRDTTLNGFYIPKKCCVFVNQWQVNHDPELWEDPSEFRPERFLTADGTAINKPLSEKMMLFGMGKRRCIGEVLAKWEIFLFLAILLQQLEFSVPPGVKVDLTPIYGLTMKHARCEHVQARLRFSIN
Chain of Dual specificity protein kinase CLK4 (Homo sapiens) (Q9HAZ1 whole entry, looked up): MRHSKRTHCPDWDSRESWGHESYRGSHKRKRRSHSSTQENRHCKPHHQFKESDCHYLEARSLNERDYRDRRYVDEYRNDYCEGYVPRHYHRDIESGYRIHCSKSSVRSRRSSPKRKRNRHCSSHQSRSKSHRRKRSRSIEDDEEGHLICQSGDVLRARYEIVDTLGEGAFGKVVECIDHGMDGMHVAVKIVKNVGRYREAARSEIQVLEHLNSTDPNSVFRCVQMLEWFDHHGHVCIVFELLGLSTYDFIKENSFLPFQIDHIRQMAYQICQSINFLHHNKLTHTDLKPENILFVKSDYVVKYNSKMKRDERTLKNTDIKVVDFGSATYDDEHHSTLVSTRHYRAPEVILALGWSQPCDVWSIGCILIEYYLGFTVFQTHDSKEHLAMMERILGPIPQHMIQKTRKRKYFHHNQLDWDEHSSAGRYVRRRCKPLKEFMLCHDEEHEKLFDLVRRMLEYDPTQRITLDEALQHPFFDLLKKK

On to `Cc1noc(C)c1-c1ccc2ncnc(Nc3ccccc3)c2c1`, for which the Potency is greater than 11.4 µM in assay [1]; greater than 46 µM in [3]; greater than 46 µM in [4]; 7.94 µM (active) in assay [7]; 10 µM (active) in assay [8]. Further, in assay [2], the activity change, negative = inhibition is -6.37%. The Potency result in [5], in assay [6] and in assay [9] was “inactive” throughout. Besides, the result in assay [10] was inactive.
In the case of `COc1ccccc1CNc1ccnc(-c2c(C)noc2C)n1`, the Potency in assay [1] was greater than 11.4 µM; in assay [11] it was 0.398 µM (active); in [3], greater than 46 µM; in [4], greater than 46 µM; in [14], 5.01 µM (active). In addition, the activity change, negative = inhibition in assay [2] is 18%; in assay [12] it was -13.8%. In assay [13], the activity, negative = inhibition is -17.2%. Besides, the Potency entry in [5], in assay [15], in assay [7] and in assay [8] was “inactive” throughout. In [10], the outcome was inactive.
Regarding `CS(=O)(=O)Nc1cccc(-c2cncnc2Nc2ccccc2)c1`, the Potency in assay [1] was greater than 11.4 µM; in [11], 5.01 µM (active); in [3], greater than 46 µM; in assay [4] it was greater than 46 µM; in assay [14], 0.501 µM (active); in assay [7], 22.4 µM (active). Moreover, the figures for the activity change, negative = inhibition in [2] and in assay [12] were -20.2% and 23.9%, respectively. For the same compound, the activity, negative = inhibition in [13] is -2.71%. Moreover, the Potency result in assay [5], in [6], in [15], in assay [8] and in [9] was “inactive” each time. In [10], the result was inactive.
On to `c1cn(-c2cc(-c3ccc4c(c3)OCO4)ncn2)cn1`, for which the Potency in assay [1] is greater than 11.4 µM; in assay [3], greater than 46 µM; in assay [7], 2.82 µM (active); in assay [8] it was 2 µM (active); in [9] it was 17.8 µM (active). In addition, the figures for the activity change, negative = inhibition in [2] and in assay [12] were 13.6% and 13.4%, respectively. Further, the activity, negative = inhibition in [13] was 6.1%. Also, the Potency result in assay [5] and in [6] was “inactive” each time. Besides, the result in assay [10] was inactive.
`N#CCCn1c(=O)cnc2cnc(Oc3cccc(Cl)c3)nc21`: the activity change, negative = inhibition in assay [2] was 5.43%; in assay [12], -14%. In addition, the activity, negative = inhibition in assay [13] is -4.72%. Further, the Potency in assay [3] was greater than 9.22 µM. Moreover, the Potency result in assay [5], in assay [6], in [7], in [8] and in assay [9] was “inactive” throughout. Besides, the outcome in [10] was inactive.
Take `COc1ccc2[nH]cc(CCNc3ccnc(-c4c(C)noc4C)n3)c2c1`: the Potency was greater than 11.4 µM in [1]; 2 µM (active) in assay [11]; greater than 46 µM in assay [3]; greater than 46 µM in [4]; 2.51 µM (active) in assay [14]; 1.58 µM (active) in [16]. Also, the figures for the activity change, negative = inhibition in assay [2] and in assay [12] were -4.62% and 9.64%, respectively. In addition, the activity, negative = inhibition in assay [13] is -5.35%. The Potency entry in assay [5], in assay [6], in [15], in [7], in [8] and in assay [9] was “inactive” throughout. Besides, the outcome in assay [10] was inactive.
As for `CNc1nc(-c2ccccc2C)nc2ccccc12`, the Potency in assay [1] was 8.72 µM (active); in [11], 0.501 µM (active); in assay [3], greater than 46 µM; in assay [4], greater than 46 µM; in assay [7] it was 12.6 µM (active); in assay [8] it was 14.1 µM (active). The activity change, negative = inhibition was 8.12% in [2] and 3.1% in assay [12]. In assay [13], the activity, negative = inhibition is 9%. For the same compound, the Potency entry in assay [5], in assay [6], in assay [15] and in [9] was “inactive” throughout. Besides, in [10], the result was inactive.
